Inconclusive results are not listed. Calls of active or inactive are those of the source. The calls were made as follows: active = hit-call score of the fitted dose curve at least 0.9, where 1 is the maximum; inconclusive = response in the unintended direction; inactive = score below 0.9.
Assays:
[1] = target: human Dopamine Receptor D4.4 (DRD4.4), DRD4 (gene 1815) (UniProt P21917); test: NVS_GPCR_hDRD4.4: NovaScreen (NVS) G Protein-Coupled Receptor Assay for human Dopamine Receptor D4.4 (DRD4.4) (AID 2283264)
Procedure, shortened: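 Radioligand displacement on human DRD4.4 from CHO-derived membranes, 1 hour incubation, bound counts read by filtration and scintillation. Primary screen in duplicate at 25 uM; actives followed up in concentration series.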

[2] = target: human Serotonin, 5-Hydroxytryptamine Receptor 5A (5HT5A), HTR5A (gene 3361) (UniProt P47898); test: NVS_GPCR_h5HT5A: NovaScreen (NVS) G Protein-Coupled Receptor Assay for human Serotonin, 5-Hydroxytryptamine Receptor 5A (5HT5A) (AID 2283251)
Procedure, shortened: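 Cell-free radioligand displacement binding on HEK293-derived membrane protein, 1 h incubation, filter-based scintillation counting. Primary screen in duplicate at 25 uM, actives followed in concentration series; loss of signal fitted versus DMSO.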

[3] = target: human Serotonin, 5-Hydroxytryptamine Receptor 7 (5HT7), HTR7 (gene 3363) (UniProt P34969); test: NVS_GPCR_h5HT7: NovaScreen (NVS) G Protein-Coupled Receptor Assay for human Serotonin, 5-Hydroxytryptamine Receptor 7 (5HT7) (AID 2283255);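 also: hits reduce specific radioligand binding relative to DMSO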
Procedure, shortened: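 Radioligand displacement on membranes from CHO cells expressing human 5HT7, 1 h incubation, filter-based scintillation counting. Primary screen used a single 25 uM concentration in duplicate; actives were followed up in concentration series.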

[4] = target: human Adrenergic, Alpha 2A Receptor (Adra2A), ADRA2A (gene 150) (UniProt P08913); test: NVS_GPCR_hAdra2A: NovaScreen (NVS) G Protein-Coupled Receptor Assay for human Adrenergic, Alpha 2A Receptor (Adra2A) (AID 2283257)
Procedure, shortened: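 Radioligand filter-binding was run on HT29-derived membranes, cell-free, read by scintillation counting 1 h after dosing. Primary screening was in duplicate at 25 uM, with concentration series in follow-up. Loss of signal versus DMSO indicates displacement.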

[5] = target: human Adrenergic, Beta 1 Receptor (Adrb1), ADRB1 (gene 153) (UniProt P08588); test: NVS_GPCR_hAdrb1: NovaScreen (NVS) G Protein-Coupled Receptor Assay for human Adrenergic, Beta 1 Receptor (Adrb1) (AID 2283258)
Procedure, shortened: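 Cell-free radioligand displacement on receptor from human neuroepithelioma cells; 2 h after dosing, filter-based scintillation counting. Primary screen in duplicate at 25 uM, actives retested in concentration series; loss of signal vs DMSO baseline.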

[6] = target: Beta-2 adrenergic receptor (Homo sapiens) (UniProt P07550); test: NVS_GPCR_hAdrb2: NovaScreen (NVS) G Protein-Coupled Receptor Assay for human Adrenergic, Beta 2 Receptor (Adrb2) (AID 2283261)
Procedure, shortened: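 Filter-based radioligand binding using receptor prepared from CHO cells, 1 h incubation, scintillation counting. Primary screen in duplicate at 25 uM, actives retested in concentration series; loss of binding relative to DMSO.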

[7] = target: human Adrenergic, Beta 3 Receptor (Adrb3), ADRB3 (gene 155) (UniProt P13945); test: NVS_GPCR_hAdrb3: NovaScreen (NVS) G Protein-Coupled Receptor Assay for human Adrenergic, Beta 3 Receptor (Adrb3) (AID 2283262)
Procedure, shortened: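 Membranes from SK-N-MC cells pretreated with isoproterenol and 8-bromo-cAMP were used in a radioligand competitive displacement binding assay. Binding was read by filter-based scintillation counting 1 hour after dosing. Primary screening was in duplicate at 25 uM, with concentration series in follow-up.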

[8] = target: human Dopamine Receptor D2 (DRD2), DRD2 (gene 1813) (UniProt P14416); test: NVS_GPCR_hDRD2s: NovaScreen (NVS) G Protein-Coupled Receptor Assay for human Dopamine Receptor D2 (DRD2) (AID 2283266)
Procedure, shortened: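 Radioligand displacement used human DRD2 membranes extracted from CHO cells and was read by filter-based scintillation counting after 1.5 hours. Primary screening was in duplicate at 25 uM. Loss of signal versus DMSO was fitted, with concentration series in follow-up.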

[9] = target: D(1A) dopamine receptor (Homo sapiens) (UniProt P21728); test: NVS_GPCR_hDRD1: NovaScreen (NVS) G Protein-Coupled Receptor Assay for human Dopamine Receptor D1 (DRD1) (AID 2283269)
Procedure, shortened: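 Radioligand displacement binding on membranes/protein extracted from HEK293 expressing human D1, cell-free; read 1 h after dosing by filter-based scintillation counting. Primary screen in duplicate at 25 uM, actives followed up in concentration series; signal loss versus DMSO baseline.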

[10] = target: guinea pig Opioid, Kappa 1 Receptor (OpiateK), OPRK1 (gene 100135587) (UniProt P41144); test: NVS_GPCR_gOpiateK: NovaScreen (NVS) G Protein-Coupled Receptor Assay for guinea pig Opioid, Kappa 1 Receptor (OpiateK) (AID 2283252);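 also: radioligand displacement from kappa opioid receptor in guinea pig cerebellar membranes; active means reduced radioligand binding relative to DMSO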
Procedure, shortened: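 Guinea pig cerebellar membranes, radioligand displacement with filter-based scintillation counting, 2 h after dosing. Primary screen single concentration 25 uM in duplicate; actives retested in concentration series; loss of binding fitted versus DMSO.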

[11] = target: human Serotonin, 5-Hydroxytryptamine Receptor 6 (5HT6), HTR6 (gene 3362) (UniProt P50406); test: NVS_GPCR_h5HT6: NovaScreen (NVS) G Protein-Coupled Receptor Assay for human Serotonin, 5-Hydroxytryptamine Receptor 6 (5HT6) (AID 2283253)
Procedure, shortened: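 Radioligand binding to 5HT6 in HEK293-derived membranes, cell-free, 1 h after dosing; bound ligand measured by filter-based scintillation counting. Primary screen in duplicate at 25 uM; actives retested in concentration series.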

[12] = target: human Leukotriene B4 Receptor 1 (LTB4-BLT1), LTB4R (gene 1241) (UniProt Q15722); test: NVS_GPCR_hLTB4_BLT1: NovaScreen (NVS) G Protein-Coupled Receptor Assay for human Leukotriene B4 Receptor 1 (LTB4-BLT1) (AID 2283271)
Procedure, shortened: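 Radioligand displacement binding on receptor extracted from human neutrophils, cell-free, 1 h after dosing; filter-based scintillation counting. Primary screen in duplicate at 25 uM, actives retested in concentration-response up to 50 uM; loss of signal versus DMSO.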

[13] = target: human Adenosine A1 Receptor (AdoRA1), ADORA1 (gene 134) (UniProt P30542); test: NVS_GPCR_hAdoRA1: NovaScreen (NVS) G Protein-Coupled Receptor Assay for human Adenosine A1 Receptor (AdoRA1) (AID 2283254)
Procedure, shortened: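 Radioligand binding was run on human cortical membranes, cell-free, with filter-based scintillation counting 1 h after dosing. The primary screen was duplicate at 25 uM, followed by concentration series. Signal loss versus DMSO was fitted positive-direction.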

[14] = target: human Endothelin Receptor Type A (ETA), EDNRA (gene 1909) (UniProt P25101); test: NVS_GPCR_hETA: NovaScreen (NVS) G Protein-Coupled Receptor Assay for human Endothelin Receptor Type A (ETA) (AID 2283265)
Procedure, shortened: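 Cell-free radioligand displacement using SH-SY5Y-derived protein, 3 h incubation, filter-based scintillation counting. Primary screen in duplicate at 25 uM; actives then run in concentration-response up to 50 uM; loss of binding fitted versus DMSO.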

[15] = target: human Adenosine A2a Receptor (AdoRA2a), ADORA2A (gene 135) (UniProt P29274); test: NVS_GPCR_hAdoRA2a: NovaScreen (NVS) G Protein-Coupled Receptor Assay for human Adenosine A2a Receptor (AdoRA2a) (AID 2283256)
Procedure, shortened: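 Radioligand displacement on HEK293-derived membrane protein, cell-free; filter-based scintillation counting 1.5 hours after dosing, loss of signal vs DMSO. Single-point duplicate screen at 25 uM, actives retested in concentration series.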

[16] = target: human Adrenergic, Alpha 2c Receptor (Adra2C), ADRA2C (gene 152) (UniProt P18825); test: NVS_GPCR_hAdra2C: NovaScreen (NVS) G Protein-Coupled Receptor Assay for human Adrenergic, Alpha 2c Receptor (Adra2C) (AID 2283259)
Procedure, shortened: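 Radioligand binding on Sf9-expressed receptor membranes, 1 h after chemical dosing, filter-based scintillation read-out. Loss of binding fitted positively versus DMSO; primary duplicate screen at 25 uM, actives retested in concentration series.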

[17] = target: human Histamine 1 Receptor (H1), HRH1 (gene 3269) (UniProt P35367); test: NVS_GPCR_hH1: NovaScreen (NVS) G Protein-Coupled Receptor Assay for human Histamine 1 Receptor (H1) (AID 2283268)
Procedure, shortened: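 Cell-free radioligand displacement at human H1 receptor, 1 h, filter scintillation counting; primary screen 25 uM in duplicate, hits in concentration series; loss of binding fitted vs DMSO.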

[18] = target: Muscarinic acetylcholine receptor M1 (Homo sapiens) (UniProt P11229); test: NVS_GPCR_hM1: NovaScreen (NVS) G Protein-Coupled Receptor Assay for human Muscarinic, M1 Receptor (AID 2283270)
Procedure, shortened: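 Cell-free radioligand displacement using membrane protein extracted from CHO cells, read by filter-based scintillation counting 1 h after dosing. Loss of bound signal fitted versus DMSO; primary screen single concentration 25 uM in duplicate, actives followed by concentration series.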

[19] = target: Type-1 angiotensin II receptor (Homo sapiens) (UniProt P30556); test: NVS_GPCR_hAT1: NovaScreen (NVS) G Protein-Coupled Receptor Assay for human Angiotensin II receptor type 1 (AT1) (AID 2283263)
Procedure, shortened: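 Membranes from KAN-TS cells; radioligand competitive displacement, 3 h, filtration and scintillation counting. Single-point duplicate screen at 25 uM, then concentration-response up to 50 uM for hits; loss of signal fitted versus DMSO.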

Measured: AC50

Chain of human Adenosine A1 Receptor (AdoRA1), ADORA1 (gene 134) (P30542 whole entry, looked up): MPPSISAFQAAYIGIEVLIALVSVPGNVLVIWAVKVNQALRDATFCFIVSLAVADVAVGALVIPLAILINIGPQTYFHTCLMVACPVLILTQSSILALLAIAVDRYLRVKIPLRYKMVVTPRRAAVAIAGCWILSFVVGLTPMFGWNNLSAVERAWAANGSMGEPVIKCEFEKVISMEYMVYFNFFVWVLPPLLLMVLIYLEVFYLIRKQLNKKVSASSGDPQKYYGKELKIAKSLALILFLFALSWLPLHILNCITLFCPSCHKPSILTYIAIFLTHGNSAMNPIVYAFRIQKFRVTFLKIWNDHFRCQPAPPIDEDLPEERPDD
Chain of human Dopamine Receptor D2 (DRD2), DRD2 (gene 1813) (P14416 whole entry, looked up): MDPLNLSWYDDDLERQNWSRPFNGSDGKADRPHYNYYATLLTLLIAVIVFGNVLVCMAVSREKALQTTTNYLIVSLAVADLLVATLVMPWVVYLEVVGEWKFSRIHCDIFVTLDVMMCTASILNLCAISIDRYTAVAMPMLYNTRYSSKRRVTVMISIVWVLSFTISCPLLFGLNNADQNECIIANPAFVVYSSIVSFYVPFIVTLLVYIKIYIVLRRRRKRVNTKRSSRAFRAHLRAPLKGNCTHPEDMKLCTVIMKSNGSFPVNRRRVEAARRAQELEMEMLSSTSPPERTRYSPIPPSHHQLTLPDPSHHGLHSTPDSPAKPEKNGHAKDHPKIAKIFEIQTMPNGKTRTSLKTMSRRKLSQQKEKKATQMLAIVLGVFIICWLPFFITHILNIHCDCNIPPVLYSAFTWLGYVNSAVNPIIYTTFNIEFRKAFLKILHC
Chain of human Adrenergic, Alpha 2c Receptor (Adra2C), ADRA2C (gene 152) (P18825 whole entry, looked up): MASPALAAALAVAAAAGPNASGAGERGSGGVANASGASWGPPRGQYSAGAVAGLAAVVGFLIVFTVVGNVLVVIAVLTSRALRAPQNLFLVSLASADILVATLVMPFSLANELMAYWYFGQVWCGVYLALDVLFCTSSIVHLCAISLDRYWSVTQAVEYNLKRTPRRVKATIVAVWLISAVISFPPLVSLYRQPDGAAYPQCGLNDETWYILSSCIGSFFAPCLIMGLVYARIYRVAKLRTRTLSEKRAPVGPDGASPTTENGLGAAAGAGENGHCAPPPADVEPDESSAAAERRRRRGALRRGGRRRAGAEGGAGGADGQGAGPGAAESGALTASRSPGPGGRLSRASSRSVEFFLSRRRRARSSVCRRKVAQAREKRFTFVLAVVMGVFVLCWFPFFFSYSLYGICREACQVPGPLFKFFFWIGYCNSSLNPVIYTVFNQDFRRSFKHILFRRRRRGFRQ
Chain of human Adenosine A2a Receptor (AdoRA2a), ADORA2A (gene 135) (P29274 whole entry, looked up): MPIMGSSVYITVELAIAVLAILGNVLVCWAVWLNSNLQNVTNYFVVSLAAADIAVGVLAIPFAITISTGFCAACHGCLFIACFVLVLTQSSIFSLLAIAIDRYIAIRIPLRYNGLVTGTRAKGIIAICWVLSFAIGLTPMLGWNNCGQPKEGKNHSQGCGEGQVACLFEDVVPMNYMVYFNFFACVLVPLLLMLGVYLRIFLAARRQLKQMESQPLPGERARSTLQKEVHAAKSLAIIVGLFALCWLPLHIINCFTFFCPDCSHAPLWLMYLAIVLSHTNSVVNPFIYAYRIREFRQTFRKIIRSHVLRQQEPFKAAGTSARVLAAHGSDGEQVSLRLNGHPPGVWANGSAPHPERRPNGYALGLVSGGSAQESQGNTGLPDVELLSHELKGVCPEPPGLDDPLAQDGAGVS
Chain of human Dopamine Receptor D4.4 (DRD4.4), DRD4 (gene 1815) (P21917 whole entry, looked up): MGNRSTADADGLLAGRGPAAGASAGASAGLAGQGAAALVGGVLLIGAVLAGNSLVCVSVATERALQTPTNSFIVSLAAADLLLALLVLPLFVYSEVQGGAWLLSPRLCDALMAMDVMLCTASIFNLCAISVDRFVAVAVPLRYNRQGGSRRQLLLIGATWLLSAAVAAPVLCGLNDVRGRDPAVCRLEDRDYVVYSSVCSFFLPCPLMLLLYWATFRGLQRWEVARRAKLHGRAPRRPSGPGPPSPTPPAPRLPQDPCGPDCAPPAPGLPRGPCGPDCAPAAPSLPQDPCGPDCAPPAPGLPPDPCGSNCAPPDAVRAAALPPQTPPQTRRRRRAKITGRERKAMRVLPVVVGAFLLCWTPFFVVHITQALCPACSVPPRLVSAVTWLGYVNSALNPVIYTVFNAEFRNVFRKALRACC
Chain of human Adrenergic, Beta 1 Receptor (Adrb1), ADRB1 (gene 153) (P08588 whole entry, looked up): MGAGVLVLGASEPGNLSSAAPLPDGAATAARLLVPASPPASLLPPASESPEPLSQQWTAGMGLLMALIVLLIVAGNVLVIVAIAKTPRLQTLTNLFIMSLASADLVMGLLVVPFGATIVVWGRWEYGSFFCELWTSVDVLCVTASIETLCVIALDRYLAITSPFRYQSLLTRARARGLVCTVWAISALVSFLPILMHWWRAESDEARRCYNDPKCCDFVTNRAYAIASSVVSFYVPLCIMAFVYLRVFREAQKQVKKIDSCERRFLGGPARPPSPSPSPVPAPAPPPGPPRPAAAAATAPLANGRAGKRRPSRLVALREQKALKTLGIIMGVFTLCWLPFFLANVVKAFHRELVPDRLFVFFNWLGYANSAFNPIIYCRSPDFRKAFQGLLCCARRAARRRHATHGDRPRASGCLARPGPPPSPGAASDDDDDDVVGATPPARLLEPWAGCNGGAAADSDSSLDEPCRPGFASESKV
Chain of guinea pig Opioid, Kappa 1 Receptor (OpiateK), OPRK1 (gene 100135587) (P41144 whole entry, looked up): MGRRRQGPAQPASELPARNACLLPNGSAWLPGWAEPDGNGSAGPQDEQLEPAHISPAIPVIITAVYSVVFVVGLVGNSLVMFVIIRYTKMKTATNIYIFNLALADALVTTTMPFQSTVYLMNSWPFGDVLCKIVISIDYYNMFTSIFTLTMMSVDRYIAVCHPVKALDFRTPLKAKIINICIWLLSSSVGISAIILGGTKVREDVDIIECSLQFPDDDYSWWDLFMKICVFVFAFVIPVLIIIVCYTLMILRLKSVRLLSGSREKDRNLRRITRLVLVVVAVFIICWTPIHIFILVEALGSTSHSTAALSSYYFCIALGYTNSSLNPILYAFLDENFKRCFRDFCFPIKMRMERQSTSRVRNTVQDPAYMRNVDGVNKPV
Chain of human Serotonin, 5-Hydroxytryptamine Receptor 7 (5HT7), HTR7 (gene 3363) (P34969 whole entry, looked up): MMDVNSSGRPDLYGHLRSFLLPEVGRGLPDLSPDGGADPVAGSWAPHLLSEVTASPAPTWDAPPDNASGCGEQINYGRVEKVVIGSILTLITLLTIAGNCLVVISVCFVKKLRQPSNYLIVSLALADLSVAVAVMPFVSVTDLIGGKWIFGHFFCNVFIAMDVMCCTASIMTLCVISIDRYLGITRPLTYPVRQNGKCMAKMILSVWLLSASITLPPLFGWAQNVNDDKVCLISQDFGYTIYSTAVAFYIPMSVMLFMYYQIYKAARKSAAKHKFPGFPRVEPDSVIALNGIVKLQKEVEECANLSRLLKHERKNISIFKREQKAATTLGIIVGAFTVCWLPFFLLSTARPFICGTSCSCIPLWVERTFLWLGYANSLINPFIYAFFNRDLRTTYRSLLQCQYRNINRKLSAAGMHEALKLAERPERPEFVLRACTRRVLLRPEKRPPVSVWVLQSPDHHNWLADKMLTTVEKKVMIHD
Chain of human Adrenergic, Beta 3 Receptor (Adrb3), ADRB3 (gene 155) (P13945 whole entry, looked up): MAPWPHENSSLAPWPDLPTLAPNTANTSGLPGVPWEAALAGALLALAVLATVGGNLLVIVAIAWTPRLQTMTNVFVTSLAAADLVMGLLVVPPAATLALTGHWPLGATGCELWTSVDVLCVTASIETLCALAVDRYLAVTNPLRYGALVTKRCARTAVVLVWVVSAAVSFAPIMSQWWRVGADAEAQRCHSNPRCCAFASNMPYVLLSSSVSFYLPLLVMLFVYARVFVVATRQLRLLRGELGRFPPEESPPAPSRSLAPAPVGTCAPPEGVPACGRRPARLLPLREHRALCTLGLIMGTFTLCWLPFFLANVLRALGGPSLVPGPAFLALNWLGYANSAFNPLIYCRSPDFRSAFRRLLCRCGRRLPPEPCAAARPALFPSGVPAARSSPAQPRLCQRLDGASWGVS
Chain of human Serotonin, 5-Hydroxytryptamine Receptor 5A (5HT5A), HTR5A (gene 3361) (P47898 whole entry, looked up): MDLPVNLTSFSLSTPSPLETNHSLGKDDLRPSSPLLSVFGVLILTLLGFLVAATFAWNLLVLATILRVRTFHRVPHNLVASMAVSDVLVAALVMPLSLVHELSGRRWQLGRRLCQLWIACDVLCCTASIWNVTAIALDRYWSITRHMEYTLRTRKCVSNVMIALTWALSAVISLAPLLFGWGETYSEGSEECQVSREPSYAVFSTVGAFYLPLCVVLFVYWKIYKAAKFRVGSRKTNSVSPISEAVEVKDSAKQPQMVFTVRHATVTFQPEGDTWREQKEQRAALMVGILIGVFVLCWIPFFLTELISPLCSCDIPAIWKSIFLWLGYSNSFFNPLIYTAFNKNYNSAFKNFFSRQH
Chain of D(1A) dopamine receptor (Homo sapiens) (P21728 whole entry, looked up): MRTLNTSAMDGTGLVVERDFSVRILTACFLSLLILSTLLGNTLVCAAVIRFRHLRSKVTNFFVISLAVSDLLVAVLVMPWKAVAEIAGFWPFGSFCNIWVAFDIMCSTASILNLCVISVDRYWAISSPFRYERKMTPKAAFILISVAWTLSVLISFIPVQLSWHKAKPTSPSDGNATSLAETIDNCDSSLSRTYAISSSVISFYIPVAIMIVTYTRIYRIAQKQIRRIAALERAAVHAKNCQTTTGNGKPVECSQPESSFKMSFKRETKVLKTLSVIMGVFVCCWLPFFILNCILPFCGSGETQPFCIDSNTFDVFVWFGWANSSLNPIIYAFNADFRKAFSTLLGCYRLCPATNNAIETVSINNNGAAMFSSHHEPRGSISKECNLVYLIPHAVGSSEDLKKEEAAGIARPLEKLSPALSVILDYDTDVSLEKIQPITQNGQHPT

c1ccc2cc3c(ccc4ccccc43)cc2c1
active: [1] 35.5 µM

NC(=O)N(O)[C@@H]1C=C[C@H](Oc2cccc(Oc3ccc(F)cc3)c2)C1
inactive: [5] | [6] | [7] | [8]
active: [2] 14 µM | [3] 12.8 µM | [4] 6.62 µM | [9] 25 µM

CC(=O)NC1(c2cccc(F)c2)CCN(CC[C@@]2(c3ccc(Cl)c(Cl)c3)CN(c3ccccc3)C(=O)CO2)CC1
active: [2] 28.3 µM | [10] 20.8 µM | [11] 5.94 µM | [3] 20.8 µM | [7] 34.2 µM | [1] 13.2 µM | [8] 11 µM | [9] 14.8 µM

O=c1c(-c2ccc(O)cc2)coc2cc(O)ccc12
inactive: [12]

O=[N+]([O-])c1ccc(O)cc1
inactive: [3]

O=C(OCCOCCOC(=O)c1ccccc1)c1ccccc1
active: [13] 5.62 µM | [3] 8.96 µM

N#C[C@@H]1CC(F)(F)CN1C(=O)CNC1CC2CCC(C1)N2c1ncccn1 (some centres undefined)
active: [14] 9.53 µM

NC(=O)N1C(=O)C(C(=O)c2cc(Cl)cs2)c2cc(F)c(Cl)cc21 (centres undefined)
inactive: [3] | [5] | [9]
active: [2] 41.3 µM | [13] 8.46 µM | [15] 19.7 µM | [16] 25 µM

COc1ccc([N+](=O)[O-])cc1N
active: [8] 7.93 µM

Cc1oc(-c2ccccc2)nc1CCOc1ccc(C[C@H](Nc2ccccc2C(=O)c2ccccc2)C(=O)O)cc1
inactive: [3] | [1] | [18]
active: [2] 9.5 µM | [13] 25 µM | [16] 13.6 µM | [17] 35.5 µM | [9] 12.1 µM

CC[C@H](C)[C@@H](C(=O)O)n1sc2ccccc2c1=O
active: [10] 12.7 µM

CCCCCCCCCCCCc1ccccc1S(=O)(=O)O
inactive: [10] | [4]
active: [2] 6.39 µM | [11] 31.9 µM | [13] 18.1 µM | [3] 7.69 µM | [15] 22.6 µM | [5] 6.83 µM | [16] 7.16 µM | [6] 21.7 µM | [19] 8.83 µM | [1] 9.01 µM | [8] 18.5 µM | [17] 25.2 µM | [9] 6.99 µM | [18] 18.4 µM

CC[C@H](c1ccc(O)cc1)[C@@H](CC)c1ccc(O)cc1
active: [2] 1.69 µM | [13] 8.65 µM | [15] 12.4 µM | [8] 6.99 µM
inactive: [10] | [3] | [16] | [7]

CCCCCCCCCCCCCCCS(=O)(=O)Oc1ccccc1
inactive: [5]
